Measured values from the antibiotic and cytotoxicity screens of Wong et al. (2023).
Among all 39,000 compounds or so, about 1,500 (3.8%) were called active. The sample as a whole holds a higher share of actives than the screen did.

What follows are molecules tested on HSkMC (human skeletal muscle cells) (assay: cytotoxicity call (relative viability < 0.9)). Details: 10 µM.

Row | Compound | cytotoxicity call
1 | C[C@@H]1CCCCO[C@@H](CN(C)C(=O)Cc2ccccc2)[C@@H](C)CN([C@H](C)CO)C(=O)c2cc(NC(=O)Cc3ccccc3)ccc2O1 | inactive
2 | COc1ccc(C#Cc2cnc3c(c2)C(=O)N([C@@H](C)CO)C[C@@H](C)[C@H](CN(C)CC2CCOCC2)O3)cc1 | inactive
3 | CNC(=O)C[C@@H]1CC[C@@H]2[C@H](COC[C@H](O)CN2C(=O)Nc2cccc(OC)c2)O1 | inactive
4 | CNC[C@@H]1Oc2ccc(NS(=O)(=O)c3cn(C)cn3)cc2C(=O)N([C@H](C)CO)C[C@H]1C | inactive
5 | CC(C)NC(=O)Nc1cccc2c1O[C@@H](CN(C)C(=O)NC1CCCCC1)[C@@H](C)CN([C@@H](C)CO)C2=O | inactive
6 | Cc1noc(C)c1S(=O)(=O)N(C)C[C@H]1OCCCC[C@@H](C)Oc2ccc(NC(=O)Nc3ccccc3)cc2C(=O)N([C@H](C)CO)C[C@@H]1C | inactive
7 | COc1cccc(S(=O)(=O)N(C)C[C@H]2Oc3cc(Br)ccc3S(=O)(=O)N([C@@H](C)CO)C[C@H]2C)c1 | inactive
8 | Cc1ccc(S(=O)(=O)Nc2cccc3c2O[C@@H](CN(C)S(C)(=O)=O)[C@@H](C)CN([C@H](C)CO)C3=O)cc1 | inactive
9 | Cc1ccc(S(=O)(=O)Nc2ccc3c(c2)CC(=O)N([C@@H](C)CO)C[C@@H](C)[C@H](CN(C)Cc2ccc(-c4ccccc4)cc2)O3)cc1 | inactive
10 | C[C@@H]1CCCCO[C@H](CN(C)C(=O)Cc2ccccc2)[C@@H](C)CN([C@H](C)CO)C(=O)c2cc(NC(=O)C3CCCCC3)ccc2O1 | inactive
11 | O=C(C[C@@H]1CC[C@@H]2[C@H](COC[C@H](O)CN2S(=O)(=O)c2ccccc2F)O1)N1CCC(Cc2ccccc2)CC1 | inactive
12 | COc1ccc(-n2cc(C(=O)NO)nn2)cc1 | active
13 | C[C@H]1CN([C@@H](C)CO)C(=O)c2cccc(NC(=O)Nc3ccccc3)c2O[C@@H]1CN(C)Cc1ccc(Cl)c(Cl)c1 | active
14 | C[C@@H]1CN([C@H](C)CO)C(=O)Cc2cc(NC(=O)CCCCCC(=O)Nc3ccccc3N)ccc2O[C@@H]1CN(C)Cc1ccc(C(F)(F)F)cc1 | active
15 | CCn1cc(-c2ccnc3[nH]c(-c4cccc(CN(C)C)c4)cc23)c(-c2ccc(NC(=O)N(C)C)cc2)n1 | active
16 | C[C@@H]1CCCCO[C@@H](CN(C)Cc2ccc3c(c2)OCO3)[C@H](C)CN([C@H](C)CO)C(=O)c2cc(NC(=O)Nc3ccc4c(c3)OCO4)ccc2O1 | inactive
17 | CCC(=O)Oc1ccc2c(c1)CCC1C2CCC2(C)C1CC(OC(=O)CC)C2OC(=O)CC (centres undefined) | inactive
18 | COc1ccc(S(=O)(=O)Nc2cccc3c2O[C@@H](CN(C)CC2CC2)[C@@H](C)CN([C@H](C)CO)C3=O)cc1 | inactive
19 | C[C@@H]1CN([C@H](C)CO)C(=O)c2cc(NC(=O)Nc3cccc4ccccc34)ccc2O[C@H]1CN(C)CC1CCCCC1 | inactive
20 | C[C@@H]1CCCCO[C@H](CN(C)Cc2ccc3c(c2)OCO3)[C@H](C)CN([C@@H](C)CO)C(=O)c2cc(NC(=O)Nc3ccc(C(F)(F)F)cc3)ccc2O1 | active
21 | CN1C(=O)CO[C@H]2CN(C(=O)NCc3cccnc3)C[C@@H]21 | inactive
22 | COc1ccc(NC(=O)Nc2ccc3c(c2)C(=O)N([C@@H](C)CO)C[C@@H](C)[C@H](CN(C)C(=O)C2CCCCC2)OCCCC[C@H](C)O3)cc1 | inactive

Row | Compound | cytotoxicity call
23 | C[C@@H]1CN([C@@H](C)CO)C(=O)c2cccc(NC(=O)c3nc4ccccc4s3)c2O[C@@H]1CN(C)Cc1ccc(C(F)(F)F)cc1 | inactive
24 | C[C@@H]1CN([C@@H](C)CO)C(=O)c2cc(NC(=O)Nc3ccc4c(c3)OCO4)ccc2O[C@@H](C)CCCCO[C@H]1CN(C)Cc1ccc(Cl)c(Cl)c1 | inactive
25 | CC(=O)N[C@@H](Cc1ccccc1)C(=O)NN | inactive
26 | C[C@H](CO)N1C[C@H](C)[C@@H](CN(C)Cc2ccc(-c3ccccc3)cc2)Oc2ccc(NC(=O)Nc3ccccc3)cc2C1=O | inactive
27 | COc1ccc(NC(=O)N2C[C@H](O)COC[C@@H]3O[C@H](CC(=O)NCc4ccccc4OC)CC[C@H]32)cc1 | inactive
28 | CC1(C)CNCC(=O)NC1 | inactive
29 | COCC#Cc1ccc2c(c1)O[C@@H](CN(C)C(=O)C1CCOCC1)[C@H](C)CN([C@@H](C)CO)S2(=O)=O | inactive
30 | C[C@H]1CN([C@@H](C)CO)C(=O)c2cc(NC(=O)c3ccncc3)ccc2O[C@H]1CN(C)Cc1ccncc1 | inactive
31 | COc1ccc(S(=O)(=O)N(C)C[C@@H]2Oc3ccc(NC(=O)CCCN(C)C)cc3C(=O)N([C@H](C)CO)C[C@@H]2C)cc1 | inactive
32 | C[C@H](CO)N1C[C@H](C)[C@@H](CN(C)Cc2ccc(Oc3ccccc3)cc2)Oc2ccc(NC(=O)C3CCCCC3)cc2CC1=O | inactive
33 | C[C@@H]1CCCCO[C@H](CN(C)C(=O)c2ccncc2)[C@H](C)CN([C@H](C)CO)C(=O)c2cc(NS(=O)(=O)c3ccc(Cl)cc3)ccc2O1 | inactive
34 | CCn1nnc2c(=S)nc[nH]c21 | inactive
35 | Cc1nn(C)cc1NC(=O)C[C@@H]1CC[C@H]2[C@H](COc3ccc(NC(=O)C4CCOCC4)cc3C(=O)N2C)O1 | inactive
36 | C[C@@H]1CCCCO[C@H](CN(C)C(=O)Nc2ccc3c(c2)OCO3)[C@@H](C)CN([C@@H](C)CO)C(=O)c2cc(NC(=O)CCC(F)(F)F)ccc2O1 | inactive
37 | CC=Cc1ccc2n(c1=O)C[C@H]1[C@H](CO)[C@@H](C(=O)NCCc3cn(C)cn3)[C@@H]2N1C(=O)C1CC1 | inactive
38 | COc1ccc2c3c(n(c2c1)C)[C@@H](CO)N(C[C@]13CCN(CC1)C(=O)c1ccccc1F)C(=O)Nc1ccccc1F | active
39 | CC(C)C(=O)Nc1ccc([N+](=O)[O-])c(C(F)(F)F)c1 | inactive
40 | O=C(C[C@@H]1C[C@@H]2c3cc(NC(=O)Cc4ccncc4)ccc3O[C@@H]2[C@@H](CO)O1)NCc1cccc(F)c1 | inactive
41 | COc1ccc(S(=O)(=O)Nc2ccc3c(c2)CC(=O)N([C@H](C)CO)C[C@H](C)[C@H](CN(C)Cc2ccc(Oc4ccccc4)cc2)O3)cc1 | inactive
42 | CNc1ncnc2c1ncn2[C@@H]1O[C@H](CO)[C@@H](O)[C@H]1O | inactive
43 | Cc1noc(C)c1NC(=O)N(C)C[C@@H]1OCCCC[C@@H](C)Oc2ccc(NC(=O)Cc3ccccc3)cc2C(=O)N([C@H](C)CO)C[C@H]1C | inactive
44 | COc1ccc(NC(=O)N(C)C[C@@H]2Oc3ccc(NC(=O)Nc4cccc5ccccc45)cc3CC(=O)N([C@H](C)CO)C[C@@H]2C)cc1 | inactive
